Screening results deposited in PubChem BioAssay by National Center for Advancing Translational Sciences (NCATS).
PLK1 PBD block = PLK1 (human) polo-box domain binding inhibition; AID 720504; 2.8% of 360,000 active; P53350; Potency, µM, for inactives: max response, negative = inhibition, most hits filed as inhibitors; Plk1 PBD binding of FITC phosphopeptide, fluorescence polarization; further: potency means the concentration at half of the fitted maximal effect; series mostly up to about 57 µM; nearly all actives have a fitted effect of over 65% in size
Mm-Cpn inhibitor = inhibitors of Methanococcus maripaludis chaperonin TRiC (MmCpn). 0.031% of 330,000 active. purified Mm-Cpn ATPase, ADP Transcreener TR-FRET. Potency, µM (doses to about 76.9 µM), inactives show at the highest dose activity, negative = inhibition, usual class: inhibitors; further: potency means the concentration at half of the fitted maximal effect; nearly all actives have a fitted effect of over 80% in size
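Purified archaeal chaperonin (25 nM final) was preincubated with compound for 10 min at 37°C, then ATP (10 uM final) was added for 30 min at 37°C in Tris pH 7.4/KCl/MgCl2/DTT buffer. ADP was quantified by HTRF Transcreener TR-FRET.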
Sfp inh = Sfp phosphopantetheinyl transferase inhibition | Potency, µM, for the others: largest response in the series, negative = inhibition, usual class: inhibitors | Q9F4F7 | 3.5% of 310,000 active | Biochemical Sfp PPTase activity, qHTS;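 further: the enzyme is Sfp with the accession as filed and its product quenches rhodamine fluorescence; potency means the concentration at half of the fitted maximal effect; 0% = enzyme reaction without inhibitor and -100% = no enzyme wells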
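With Hepes-Na pH 7.6 buffer containing 10 mM MgCl2, Sfp (15 nM) modified BHQ-2-YbbR (12.5 uM) using rhodamine-CoA (5 uM). Two reads 30 minutes apart at 525/598 nm yielded each well's rate.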
CCT modulator = cytosolic chaperonin activity modulation; purified chaperonin ATPase assay, HTRF ADP detection, 30 min; activity change, % (no concentration beside the values), hits read low; 0.3% of 360,000 active; in the data active means activity change below about -30%
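TRiC (40 or 20 nM final, by batch activity) in 30 mM Tris pH 7.4, 100 mM KCl, 5 mM MgCl2, 1 mM DTT was treated with compound at 76 uM single dose, then 10 uM ATP, 30 min at 37 °C. ADP was read by HTRF Transcreener.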
G9a block = blocks human histone lysine methyltransferase G9a; Q96KQ7; G9a H3K9 monomethylation, AlphaScreen, 2 h; Potency, µM (series often up to 102 µM), inactives show at the highest dose activity, negative = inhibition, hits mostly inhibitors; 8.8% of 350,000 active; further: potency means the concentration at half of the fitted maximal effect; nearly all actives have a fitted effect of over 75% in size
Target sequence (Q96KQ7 913-1193 limits assumed): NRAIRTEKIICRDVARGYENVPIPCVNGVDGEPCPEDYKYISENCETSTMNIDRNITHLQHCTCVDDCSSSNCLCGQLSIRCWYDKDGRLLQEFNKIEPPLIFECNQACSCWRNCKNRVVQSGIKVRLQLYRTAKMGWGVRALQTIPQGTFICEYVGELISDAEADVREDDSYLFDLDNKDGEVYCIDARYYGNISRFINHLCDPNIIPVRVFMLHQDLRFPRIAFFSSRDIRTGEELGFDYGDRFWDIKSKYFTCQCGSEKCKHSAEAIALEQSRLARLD
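AlphaScreen detection with an anti-monomethyl H3K9 antibody quantified product after a 2 h room-temperature reaction containing 500 nM biotinylated H3K9 peptide, 20 µM SAM and 20 nM enzyme, which had been preincubated 15 min with compound.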
VDR inhibitor = inhibitors of human vitamin D receptor. Potency, µM, for the others: max response, negative = inhibition, most hits filed as inhibitors. 0.93% of 400,000 active. VDR-SRC2-3 peptide fluorescence polarization, 2 h; further: potency means the concentration at half of the fitted maximal effect
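Inhibition of the VDR/SRC2-3 peptide interaction is quantified by fluorescence polarization. Compounds (23 nl, pintool) incubate with the reagents for 2 hours at ambient room temperature.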
Numbers without * were called inactive; ? = inconclusive; . = no result given; [ ] = remark or other dose. Shown are actives, neighbours in structure and some others; about 10% of the full set was active somewhere. Unless noted, the call rests on the fitted dose curve; in most records, active means well fitted curve in the direction sought with a large enough effect; inconclusive means small, poorly fitted or top-dose-only effect, or another doubt; inactive means no such curve, though single readings can be large; an effect the other way counts as inactive or inconclusive. Unless noted, on the % scale 0 is the no-effect control and ±100 the full control effect.

SMILES	PLK1 PBD block	Mm-Cpn inhibitor	Sfp inh	CCT modulator	G9a block	VDR inhibitor
O=C(CCN1C(=O)/C(=C\C=C\c2ccccc2)SC1=S)Nc1cccc(C(=O)O)c1	27µM*	-2%	-28%	-2	.	-3%
COc1ccc(Cc2nnc(NC(=O)Nc3ccc(F)cc3)s2)cc1OC	19µM*	1%	-2%	2	-8%	?
O=C(NCc1ccco1)c1nn2c(C(F)(F)F)cc(-c3cccs3)nc2c1Br	-12%	-1%	20µM*	-4	50µM*	-5%
Cc1cc(C)nc(SCC(=O)Nc2ncccn2)n1	.	1%	11%	.	15%	.
O=C1NN(c2ccccc2)C(=O)C1=Cc1ccccc1O	27µM*	.	.	-3	.	.
CC(C)(C)c1ccc(CCC2OCC(C[N+]3(C)CCOCC3)O2)cc1 (stereo not drawn)	-23%	-1%	-19%	-1	50µM*	-5%
CCc1cccc(NC(=O)CCn2c(=O)c3cccn3c3cccnc32)c1	.	.	.	.	-6%[59 µM]	-6%
Cc1ccc(COc2ccc(-c3cc(C(F)(F)F)n4nc(C)cc4n3)cc2)cc1	.	.	.	.	-19%[59 µM]	6%
CCCCn1c(N)c(N(CCC(C)C)C(=O)c2ccc(N3CCCC3=O)cc2)c(=O)[nH]c1=O	-4%	1%	.	-1	35µM*	-10%
O=S(=O)(NNC(=S)Nc1ccc(S(=O)(=O)Nc2ncccn2)cc1)c1ccc(Br)cc1	-15%	1%	10%	1	35%	9%
CCNC(=O)NC(=O)COC(=O)c1ccccc1SCC(=O)NC(=O)NCC	2.7µM*	-7%	?	-2	45µM*	?
COCCNC(=O)/C(C#N)=C/c1cccs1	25%	2%	0%	0	-9%	4%
CCCOc1ccc(/C=C/C(=O)Nc2sc(C)c(C)c2C(=O)OCC)cc1OC	.	.	.	.	3.2µM*	16µM*
CCCCOc1ccc(Cn2c(=O)sc3ccccc32)cc1	.	.	.	.	297%[59 µM]	-11%
CC(C)(C)N/N=C/c1cc(Cl)cc([N+](=O)[O-])c1O	?	1%	-10%	1	-1%[59 µM]	-18%
COCCNC(=S)N/N=C1\CC(C)CC(C)(C)C1 (stereo not drawn)	-8%	3%	50µM*	-4	50µM*	?
CCOc1ccc(C(=O)OCc2cc(=O)n3nc(C4CCCCC4)sc3n2)cc1	.	.	.	.	7%[59 µM]	-9%
CC/C=C\C[C@H](O)/C=C/C=C\C/C=C\C/C=C\CCCC(=O)O	.	.	19%	.	.	8%
CC(OCC(O)CN(C)CCOc1ccccc1)c1ccc(Cl)cc1 (stereo not drawn)	-6%	-3%	-23%	-1	?	-10%
CCN1C2=C(C(=O)CCC2)C(c2ccc(O)cc2)C2=C1CCCC2=O	-1%	3%	12%	1	20µM*	-4%
CC#CCC1(C(=O)OC)C(=O)NC[C@H]1c1ccccc1 (stereo partly drawn)	.	.	6%	.	.	-6%
COc1ccc(/C=C/c2cc(=O)c3cc(Cl)ccc3o2)cc1	-6%	-1%	50µM*	0	?	-5%
Cc1cccc(-c2nnc(SCC(=O)Nc3cc(C)on3)n2C)c1	-10%	-1%	-2%	-2	-8%	0%
COc1ccc(N2C(=O)CC(N3CCN(C(=O)c4ccco4)CC3)C2=O)cc1 (stereo not drawn)	-24%	1%	15%	0	56µM*	5%
Cc1ccc2nc(-c3ccccn3)c(Nc3ccccc3C)n2c1	-14%	-2%	1%	-4	?	-7%
Cc1[nH]c2ccc(C(=O)NCCN3CCCCCC3)cc2c1C	-19%	-3%	-10%	0	50µM*	18%
CC(=O)c1ccc(NC(=O)CNc2cc(S(=O)(=O)N3CCOCC3)ccc2N2CCCC2)cc1	-13%	-7%	.	-1	35µM*	-9%
CCOc1ccc(NC(=O)c2c(NC(=O)Cc3ccccc3)sc3c2CCCC3)cc1	.	.	.	.	13%[59 µM]	-3%
